# Assay results published in ChEMBL document CHEMBL1201862, “PubChem BioAssay data set” (2004).
# Out of some 56,000 sequences screened, about 5,400 (9.6%) were called active. Rule as the data show it: active = GI50 up to about 1.1 µM and inactive = higher. The entries come from a sample that favours actives as a whole. Results with a measured potency or affinity are listed apart.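 Grown in 96-well plates, cells were treated for 48 hours with each compound at five concentrations. Insufficient inhibition: endpoint recorded as highest concentration tested. GI50 marks 50% less growth.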
# Test system: K562
# Assay: NCI tumour cell line growth inhibition, 48 h
row,Substance,GI50
1,"[Bis(aminomethyl)pentamethylenesilane]dichloropaltinum(II), CHEMBL2146202",3.47 µM
2,"[Bis(aminomethyl)tetramethylenesilane]dichloropaltinum(II), CHEMBL2146205",10.2 µM
3,"[Bis(aminomethyl)tetramethylenesilane]tetrachloropaltinum(IV), CHEMBL2146189",2.57 µM
4,"cis-Bis[[(trimethylsilyl)methyl]amino]tetrachloroplatinum(IV), CHEMBL2146191",2.92 µM
5,"[Bis(aminomethyl)dimethylsilane]tetrachloroplatinum(IV), CHEMBL2146190",3.78 µM
6,"[Bis(aminomethyl)diethylsilane]tetrachloroplatinum(IV), CHEMBL2146203",0.916 µM
7,"[Bis(aminomethyl)pentamethylenesilane]tetrachloropaltinum(IV), CHEMBL2146204",1.79 µM
8,"[Bis(aminomethyl)ethylmethylsilane]tetrachloroplatinum(IV), CHEMBL2146192",1.69 µM
9,"CISPLATIN, CHEMBL11359",5.56 µM
10,"CHLOROTRIPHENYLSTANNANE, CHEMBL515580",0.0256 µM
11,"[Bis(aminomethyl)dimethylsilane]dichloroplatinum (II), CHEMBL2146201",16.5 µM
12,"mu-(1,7-nanodiamine-N,N')bis-(cis-aminedichloroplatimum (II)), CHEMBL2146215",30.7 µM
